Assay [1] is described as follows: qHTS assay to identify small molecule antagonists of the thyroid receptor (TR) signaling pathway (AID 743065). Further: nearly all actives have a fitted effect of over 55% in size. Put shortly:
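GH3.TRE-Luc rat pituitary cells (two TREs driving luciferase) were dosed with compound, then stimulated with 1 nM T3 (final) for 23.5 h at 37 C. ONE-Glo luminescence was the read-out, with CellTiter-Fluor fluorescence as the cytotoxicity counter-screen.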

In assay [2] the test system is thyroid hormone receptor (rat, GH3 cells). In words: qHTS assay to identify small molecule agonists of the thyroid receptor (TR) signaling pathway (AID 743066; calls by dose curve). On the technique in general: In qHTS, concentration-response curves come from the screen itself.
Assay [3] concerns the target Estrogen receptor (Homo sapiens) (UniProt P03372). The assay can be described thus: qHTS assay to identify small molecule antagonists of the estrogen receptor alpha (ER-alpha) signaling pathway (AID 743069; active means well fitted curve in the direction sought with a large enough effect in the signal ratio in the repeat runs, not every such curve was filed as active; the % refers to the signal ratio). In outline: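 Reporter cells (ER-alpha-bla, HEK293 background) are conditioned overnight in stripped-serum medium (2% charcoal-stripped FBS). Compound and 17beta-estradiol exposure runs 18 hr at 37C, 5% CO2.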

Assay [4] can be described thus: qHTS assay to identify small molecule antagonists of the estrogen receptor alpha (ER-alpha) signaling pathway - cell viability counter screen (AID 743074; calls by dose curve;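 further: HEK293 cells carrying ER-alpha-UAS-bla reporter stimulated with 17beta-estradiol; nearly all actives have a fitted effect of over 45% in size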).
Assay [5] has as its target Estrogen receptor (Homo sapiens) (UniProt P03372). In words: qHTS assay to identify small molecule agonists of the estrogen receptor alpha (ER-alpha) signaling pathway (AID 743075; calls by dose curve;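 further: HEK293 GripTite cells with ER-alpha and UAS-driven beta-lactamase reporter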).
Assay [6] has the same target. In words: qHTS assay to identify small molecule agonists of the estrogen receptor alpha (ER-alpha) signaling pathway using the BG1 cell line (AID 743079). Further: nearly all actives have a fitted effect of over 20% in size. Further: potency means the concentration at half of the fitted maximal effect. Particulars: BG1Luc4E2 cells, ERE-luciferase agonist, 22 h; activation: at 70.3 µM (top of the series) unless noted.
Assay [7] is described as follows: qHTS assay to identify small molecule antagonists of the estrogen receptor alpha (ER-alpha) signaling pathway using the BG1 cell line (AID 743080; calls by dose curve;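 further: BG1 cells stimulated with 17beta-estradiol alongside compound; nearly all actives have a fitted effect of over 25% in size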). Put shortly:
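BG1Luc4E2, endogenous ER-alpha, 4xERE-luc; 5 d charcoal-stripped FBS, phenol red free; 24 h plating; cpd + 17beta-estradiol 21.5 h, 37 C/5% CO2; CellTiter-Fluor viability 30 min, then ONE-Glo luciferase 30 min RT.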

Assay [8] can be described thus: qHTS assay to identify small molecule antagonists of the estrogen receptor alpha (ER-alpha) signaling pathway using the BG1 cell line - cell viability counter screen (AID 743081).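 Further: compound given together with 17beta-estradiol as the ER stimulus; nearly all actives have a fitted effect of over 45% in size.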
The target in the next assay is Aromatase (Homo sapiens) (UniProt P11511). In words: qHTS assay to identify aromatase inhibitors (AID 743083). Further: nearly all actives have a fitted effect of over 55% in size.
Sequence of Aromatase (Homo sapiens) (P11511 whole entry, looked up): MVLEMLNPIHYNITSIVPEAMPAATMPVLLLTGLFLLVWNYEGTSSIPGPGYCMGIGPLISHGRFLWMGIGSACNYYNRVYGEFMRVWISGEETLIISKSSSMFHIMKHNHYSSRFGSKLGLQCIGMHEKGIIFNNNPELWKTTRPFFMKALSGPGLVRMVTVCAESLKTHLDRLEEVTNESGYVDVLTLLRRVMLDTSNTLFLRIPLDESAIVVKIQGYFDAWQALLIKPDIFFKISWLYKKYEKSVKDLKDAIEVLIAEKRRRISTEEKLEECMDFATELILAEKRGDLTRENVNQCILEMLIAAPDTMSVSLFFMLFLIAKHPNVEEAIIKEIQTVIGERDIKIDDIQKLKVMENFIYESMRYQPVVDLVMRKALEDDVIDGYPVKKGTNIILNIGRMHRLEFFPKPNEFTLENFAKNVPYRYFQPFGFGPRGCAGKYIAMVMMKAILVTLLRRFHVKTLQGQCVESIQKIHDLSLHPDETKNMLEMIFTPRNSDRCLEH
A short description of assay [9]: qHTS assay to identify aromatase inhibitors - cell viability counter screen (AID 743084).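 Further: cells stimulated with testosterone during compound exposure; nearly all actives have a fitted effect of over 55% in size.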
Assay [10] has as its target Aryl hydrocarbon receptor (Homo sapiens) (UniProt P35869). The assay can be described thus: qHTS assay to identify small molecule that activate the aryl hydrocarbon receptor (AhR) signaling pathway (AID 743085).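 Further: HG2L7.5c1 human HepG2 liver cells with stably integrated DRE-driven firefly reporter; nearly all actives have a fitted effect of over 15% in size.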 Put shortly:
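HepG2 cells (HG2L7.5c1) stably carrying a firefly luciferase reporter driven by 20 dioxin responsive elements were exposed to compound for 24 h at 37C after a 5 h settling period; luminescence rise (ONE-Glo) indicated activation.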

Assay [11] is described as follows: qHTS assay to identify small molecule that activate the aryl hydrocarbon receptor (AhR) signaling pathway - cell viability counter screen (AID 743086).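 Further: HepG2 liver cells carrying the AhR DRE luciferase reporter; nearly all actives have a fitted effect of over 45% in size.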 Put shortly: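 HepG2-AhR-luc (HG2L7.5c1) cells, 4000/well, treated 24 h at 37 C with compound; viability measured as CellTiter-Fluor fluorescence after 30 min in the same wells as the luciferase read.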
In assay [12] the target is Peroxisome proliferator-activated receptor gamma (Homo sapiens) (UniProt P37231). The assay can be described thus: qHTS assay to identify small molecule agonists of the peroxisome proliferator-activated receptor gamma (PPARg) signaling pathway (AID 743094; active means well fitted activation curve with a large enough effect in the signal ratio in the repeat runs, not every such curve was filed as active; the % refers to the signal ratio). Put shortly: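 GeneBLAzer PPARg UAS-bla HEK293H cells carrying a stably integrated beta-lactamase reporter were pre-incubated 5 h at 37C, then exposed to compounds in DMSO for 17 h at 37C; LiveBLAzer B/G FRET substrate was added for 1 h at room temperature and fluorescence read.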
Sequence of Peroxisome proliferator-activated receptor gamma (Homo sapiens) (P37231 whole entry, looked up): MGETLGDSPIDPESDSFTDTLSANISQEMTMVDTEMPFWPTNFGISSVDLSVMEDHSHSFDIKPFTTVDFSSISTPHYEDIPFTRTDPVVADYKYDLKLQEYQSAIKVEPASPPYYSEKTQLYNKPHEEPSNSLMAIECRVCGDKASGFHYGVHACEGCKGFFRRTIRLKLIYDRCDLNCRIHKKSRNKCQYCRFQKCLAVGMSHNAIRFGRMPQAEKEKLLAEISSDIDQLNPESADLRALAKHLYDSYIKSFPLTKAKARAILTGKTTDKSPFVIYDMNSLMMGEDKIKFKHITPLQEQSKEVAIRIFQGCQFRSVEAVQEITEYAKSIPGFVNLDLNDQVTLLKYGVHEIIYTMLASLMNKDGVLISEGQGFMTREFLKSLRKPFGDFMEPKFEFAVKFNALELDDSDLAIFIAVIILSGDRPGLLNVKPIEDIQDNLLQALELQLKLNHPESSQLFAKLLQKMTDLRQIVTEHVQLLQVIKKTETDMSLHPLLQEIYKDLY

Assay [13] has the same target. In words: qHTS assay to identify small molecule antagonists of the peroxisome proliferator-activated receptor gamma (PPARg) signaling pathway (AID 743191; calls by dose curve; further: nearly all actives have a fitted effect of over 30% in size). In outline:
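GeneBLAzer PPARg UAS-bla HEK293H cells, 5 h post-plating, exposed to compounds 17 h at 37C. LiveBLAzer B/G FRET substrate added for 1 h at room temperature; beta-lactamase reporter read by fluorescence intensity.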

A short description of assay [14]: qHTS assay to identify small molecule antagonists of the peroxisome proliferator-activated receptor gamma (PPARg) signaling pathway - cell viability counter screen (AID 743194). Further: nearly all actives have a fitted effect of over 55% in size. Particulars: Potency: co-treated with 50 nM rosiglitazone unless noted. In outline:
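Cytotoxicity counter screen in PPARg-bla HEK293H cells, same wells as reporter assay. Compounds plus 50 nM rosiglitazone (final) for 17 h at 37 C, then viability read by CellTiter-Glo luminescence.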

The nature of assay [15]: qHTS assay for small molecule agonists of the antioxidant response element (ARE) signaling pathway (AID 743202; active means well fitted activation curve with a large enough effect in the signal ratio in the repeat runs, not every such curve was filed as active; the % refers to the signal ratio). Put shortly: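 Agonist mode reporter screen: HepG2 cells with ARE-controlled beta-lactamase are incubated with test compounds for 16 h at 37 C, and beta-lactamase activity is measured as fluorescence of cleaved B/G FRET substrate.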
Assay [16] can be described thus: qHTS assay for small molecule agonists of the antioxidant response element (ARE) signaling pathway - cell viability counter screen (AID 743203; calls by dose curve; further: nearly all actives have a fitted effect of over 55% in size). Put shortly: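 CellSensor ARE-bla HepG2 cells, 2,000 per well, rested 5 hrs at 37C/5% CO2, then exposed to compound in DMSO for 16 hrs; viability read as CellTiter-Glo luminescence after 30 min at room temperature, in the reporter wells.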

Assay [17] in a line: qHTS assay for small molecule activators of the heat shock response signaling pathway - cell viability counter screen (AID 743209). Further: nearly all actives have a fitted effect of over 50% in size. Put shortly: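 CellSensor HSE-bla HeLa cells, plated overnight at 37 C/5% CO2, were exposed to compounds in DMSO for 5 h at 37 C. Viability was then read in the same wells by CellTiter-Glo luminescence after 30 min at room temperature.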
Assay [18] can be described thus: qHTS assay for small molecule activators of the heat shock response signaling pathway (AID 743210; active means well fitted activation curve with a large enough effect in the signal ratio in the repeat runs, with a control signal flat, not every such curve was filed as active; the % refers to the signal ratio;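 further: HeLa cells with beta-lactamase reporter driven by heat shock elements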). In outline: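 Quantitative high-throughput format using an engineered HeLa line in which heat shock response elements drive beta-lactamase; after 5 h with compound, cells received a B/G FRET substrate and fluorescence was read.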
A short description of assay [19]: qHTS assay to identify small molecule agonists of the peroxisome proliferator-activated receptor delta (PPARd) signaling pathway - cell viability counter screen (AID 743211). Further: nearly all actives have a fitted effect of over 55% in size. Put shortly:
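PPARd-bla HEK293H cells (UAS-beta-lactamase reporter) were treated with compounds for 17 h at 37 C. Viability was then read in the same wells by CellTiter-Glo luminescence after 30 min at room temperature.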

SMILES strings stand for the structures. Values joined by “and” are separate entries in the source; they are usually repeats but may differ in a detail not shown here. Equal values may be shown once. Records with an inconclusive call do not appear. Some compounds were tested as several samples or in several runs, with calls that do not always agree. Active and inactive are the calls of the source. Unless noted, the call rests on the fitted dose curve; in most records, active means well fitted curve in the direction sought with a large enough effect in the repeat runs; inconclusive means weak or mixed curves; inactive means no such curve, though single readings can be large; an effect the other way counts as inactive or inconclusive.

Sequence of Aryl hydrocarbon receptor (Homo sapiens) (P35869 whole entry, looked up): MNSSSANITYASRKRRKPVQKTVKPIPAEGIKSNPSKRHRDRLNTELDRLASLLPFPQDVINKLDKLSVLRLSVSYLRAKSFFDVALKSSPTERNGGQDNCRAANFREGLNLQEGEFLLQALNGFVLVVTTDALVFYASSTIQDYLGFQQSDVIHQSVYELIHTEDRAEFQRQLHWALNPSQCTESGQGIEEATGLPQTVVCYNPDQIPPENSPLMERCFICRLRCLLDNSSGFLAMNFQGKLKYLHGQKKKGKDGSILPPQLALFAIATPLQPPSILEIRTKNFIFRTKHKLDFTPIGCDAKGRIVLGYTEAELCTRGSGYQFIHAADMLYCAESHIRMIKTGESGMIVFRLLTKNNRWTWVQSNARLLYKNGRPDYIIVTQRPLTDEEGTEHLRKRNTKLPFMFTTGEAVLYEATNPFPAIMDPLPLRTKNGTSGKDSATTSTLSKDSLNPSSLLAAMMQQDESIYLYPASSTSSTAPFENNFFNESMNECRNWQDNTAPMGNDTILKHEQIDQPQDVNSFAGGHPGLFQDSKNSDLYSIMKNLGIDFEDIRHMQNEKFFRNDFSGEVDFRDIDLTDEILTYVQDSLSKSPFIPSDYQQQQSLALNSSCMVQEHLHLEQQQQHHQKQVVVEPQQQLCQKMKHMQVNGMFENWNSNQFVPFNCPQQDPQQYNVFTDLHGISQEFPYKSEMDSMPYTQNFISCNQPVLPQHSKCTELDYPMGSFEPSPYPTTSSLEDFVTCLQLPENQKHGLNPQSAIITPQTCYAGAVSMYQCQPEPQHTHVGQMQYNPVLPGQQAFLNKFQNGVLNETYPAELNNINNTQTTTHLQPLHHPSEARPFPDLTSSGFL
Sequence of Estrogen receptor (Homo sapiens) (P03372 whole entry, looked up): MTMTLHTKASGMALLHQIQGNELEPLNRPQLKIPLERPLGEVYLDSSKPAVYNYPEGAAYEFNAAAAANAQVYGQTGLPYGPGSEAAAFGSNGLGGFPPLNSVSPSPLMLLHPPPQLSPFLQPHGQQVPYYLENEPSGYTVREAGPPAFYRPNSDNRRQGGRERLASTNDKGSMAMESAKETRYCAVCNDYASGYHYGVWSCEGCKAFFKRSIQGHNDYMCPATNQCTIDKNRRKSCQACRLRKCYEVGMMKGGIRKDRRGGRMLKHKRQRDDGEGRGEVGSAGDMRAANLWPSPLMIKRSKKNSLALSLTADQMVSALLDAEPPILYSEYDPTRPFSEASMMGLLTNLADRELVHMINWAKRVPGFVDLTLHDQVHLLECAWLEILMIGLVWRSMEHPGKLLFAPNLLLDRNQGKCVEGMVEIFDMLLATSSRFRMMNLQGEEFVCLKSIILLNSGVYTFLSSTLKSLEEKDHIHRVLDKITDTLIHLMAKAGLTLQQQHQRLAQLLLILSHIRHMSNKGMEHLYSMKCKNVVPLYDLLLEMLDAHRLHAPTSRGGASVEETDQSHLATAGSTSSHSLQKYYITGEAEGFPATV

In the case of `CCCCCCCCO`, the Potency result in assay [1], in assay [2], in assay [3], in [4], in assay [5] and in [6] was “inactive” each time. The Potency entry (in [7]; in [8]; with Aromatase (Homo sapiens); in assay [9]; in assay [10]; in assay [11]) was “inactive” each time. In addition, the Potency entry in [12], in assay [13], in assay [14], in [15], in assay [16] and in [17] was “inactive” in each case. Further, the Potency entry in assay [18] and in assay [19] was “inactive” in each case.
For `CC1(C)C(=O)N(Cl)C(=O)N1Cl`, the Potency result in assay [1], in [2], in assay [3], in [4], in assay [5] and in assay [7] was “inactive” each time. The Potency result (in assay [8]; with Aromatase (Homo sapiens); in assay [9]; in assay [10]; in assay [11]; in [12]) was “inactive” each time. The Potency result in assay [13], in assay [14], in assay [15], in [16], in assay [17] and in [18] was “inactive” throughout. In assay [19], the Potency entry is “inactive”. Besides, in [6], the Potency is 77 µM (active) and inactive.
In the case of `C1CCCNCC1`, the Potency entry in assay [1], in assay [2], in assay [3], in assay [4], in assay [5] and in [6] was “inactive” throughout. Further, the Potency entry (in assay [7]; in assay [8]; with Aromatase (Homo sapiens); in assay [9]; in assay [10]; in assay [11]) was “inactive” throughout. The Potency result in assay [12], in assay [13], in [14], in assay [15], in assay [16] and in [17] was “inactive” each time. In addition, the Potency result in assay [18] and in assay [19] was “inactive” throughout.
With `C=CC(=O)NCOCCCC`, the Potency result in [1], in [2], in [3], in [4], in [5] and in assay [6] was “inactive” throughout. Moreover, the Potency entry (in assay [7]; in assay [8]; with Aromatase (Homo sapiens); in assay [9]; in assay [10]; in assay [11]) was “inactive” each time. Besides, the Potency result in [12], in assay [14], in assay [16], in assay [17], in assay [18] and in [19] was “inactive” in each case.
With `CC(=O)OC(C)(C)C1CC=C(C)CC1` (centres undefined), the Potency result in [1], in [2], in assay [3], in [4], in assay [5] and in [7] was “inactive” each time. Also, the Potency result (in [8]; with Aromatase (Homo sapiens); in [9]; in assay [10]; in [11]; in [12]) was “inactive” throughout. Further, the Potency entry in assay [13], in [14], in [16] and in [18] was “inactive” each time. Also, in [6], the Potency entry is “inactive and 54.5 µM (active)”.
For the compound `COc1c(Cl)ccc(Cl)c1C(=O)O`, the Potency result in assay [1], in assay [2], in assay [3], in assay [4], in assay [5] and in assay [6] was “inactive” throughout. Also, the Potency entry (in assay [7]; in assay [8]; in the assay with Aromatase (Homo sapiens); in assay [9]; in assay [10]; in assay [11]) was “inactive” each time. The Potency result in assay [12], in assay [13], in assay [14], in assay [16], in [17] and in assay [18] was “inactive” in each case. The Potency entry in [19] was “inactive”.
On to `CN=C(NC#N)NCCSCc1nc[nH]c1C`, for which the Potency entry in [1], in assay [2], in [3], in assay [4], in assay [5] and in assay [6] was “inactive” in each case. Also, the Potency entry (in assay [7]; in assay [8]; with Aromatase (Homo sapiens); in assay [9]; in assay [10]; in assay [11]) was “inactive” each time. In addition, the Potency result in assay [12], in assay [13], in assay [14], in assay [15], in assay [16] and in assay [17] was “inactive” in each case. Also, the Potency entry in assay [18] and in assay [19] was “inactive” throughout.

Values taken from PubChem BioAssay (Tox21).
